These results are taken from ChEMBL document CHEMBL3988442, “University of Dundee, Small-Polar-MMV Screening Library” (2021).

For some assays here: Entries with a potency or affinity are not part of this list.

Holding throughout (design): scale not given: direction of the effect not stated beside the values
Assay [1] has as its target Protein translocase subunit SecA (Escherichia coli (strain K12)) (UniProt P10408). As to the kind of experiment: Assay to Identify E. coli SecA ATPase Inhibitors. In kind it is functional. The conditions noted are these: 30 µM.
For assay [2], the target named is T1, Ubiquitin-activating enzyme e1, putative (Leishmania donovani (strain BPK282A1)) (UniProt E9BSI1).
T1 sequence (whole entry): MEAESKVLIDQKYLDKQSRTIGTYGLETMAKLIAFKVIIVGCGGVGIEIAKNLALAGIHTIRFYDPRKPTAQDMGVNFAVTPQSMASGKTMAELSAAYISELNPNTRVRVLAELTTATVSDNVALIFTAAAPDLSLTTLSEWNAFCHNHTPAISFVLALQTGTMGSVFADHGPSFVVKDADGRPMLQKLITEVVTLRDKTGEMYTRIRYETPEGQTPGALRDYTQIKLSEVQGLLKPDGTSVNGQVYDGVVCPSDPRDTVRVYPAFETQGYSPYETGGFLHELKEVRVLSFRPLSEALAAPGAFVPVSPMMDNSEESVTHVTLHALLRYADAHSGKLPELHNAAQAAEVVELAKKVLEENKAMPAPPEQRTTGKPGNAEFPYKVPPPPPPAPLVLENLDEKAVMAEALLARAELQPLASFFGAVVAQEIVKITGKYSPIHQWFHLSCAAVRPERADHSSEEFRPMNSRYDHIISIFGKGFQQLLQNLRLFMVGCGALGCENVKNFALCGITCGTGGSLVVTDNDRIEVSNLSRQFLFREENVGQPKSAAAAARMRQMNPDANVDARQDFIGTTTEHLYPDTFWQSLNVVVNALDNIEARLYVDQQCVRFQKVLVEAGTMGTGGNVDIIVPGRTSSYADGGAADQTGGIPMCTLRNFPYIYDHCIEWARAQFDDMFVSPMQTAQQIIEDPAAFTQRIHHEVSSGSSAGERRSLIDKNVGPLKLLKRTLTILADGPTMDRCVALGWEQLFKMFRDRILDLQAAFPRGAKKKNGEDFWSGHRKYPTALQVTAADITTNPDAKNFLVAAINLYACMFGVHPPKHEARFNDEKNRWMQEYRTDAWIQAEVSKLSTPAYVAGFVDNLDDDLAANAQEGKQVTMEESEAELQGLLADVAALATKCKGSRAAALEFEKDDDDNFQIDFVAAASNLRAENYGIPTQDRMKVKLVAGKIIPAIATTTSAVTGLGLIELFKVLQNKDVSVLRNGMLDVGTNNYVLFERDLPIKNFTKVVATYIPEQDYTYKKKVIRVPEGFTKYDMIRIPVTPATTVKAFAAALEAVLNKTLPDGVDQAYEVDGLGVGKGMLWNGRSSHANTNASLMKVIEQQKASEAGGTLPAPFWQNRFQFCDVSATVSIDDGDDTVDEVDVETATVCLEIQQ
The assay can be described thus: Leishmania donovani Ubiquitin Activating Enzyme (LdE1). The format is functional. The conditions noted are these: 30 µM.

For assay [3], the target named is AMP-activated protein kinase, AMPK (Homo sapiens) (UniProt P54646+O43741+P54619+Q9UGJ0+Q9Y478+Q13131+Q9UGI9). The assay can be described thus: AMP-dependent Kinase enzyme assay. An in vitro enzyme assay that detects ADP turnover that is directly proportional to AMPK activity. This uses naive AMPK that is activated during the assay with MK-8722. In kind it is functional. The conditions noted are these: 30 µM.

Assay [4] concerns the target Sialic acid-binding Ig-like lectin 9 (Homo sapiens) (UniProt Q9Y336). As to the kind of experiment: Hs-Siglec9 ALPHAscreen SOP 20170721. The note with it: 10 µM. (Bead proximity is the source of the signal in Alpha formats.)
For the next assay, the system named is Trypanosoma cruzi. As to the kind of experiment: Trypanosoma cruzi phosphomannomutase and mannose-1-phosphate guanylyltransferase assay. The format is functional. The note with it: 10 µM.
Assay [5] deals with T2, Arginase-2, mitochondrial (Homo sapiens) (UniProt P78540).
T2 sequence (whole entry): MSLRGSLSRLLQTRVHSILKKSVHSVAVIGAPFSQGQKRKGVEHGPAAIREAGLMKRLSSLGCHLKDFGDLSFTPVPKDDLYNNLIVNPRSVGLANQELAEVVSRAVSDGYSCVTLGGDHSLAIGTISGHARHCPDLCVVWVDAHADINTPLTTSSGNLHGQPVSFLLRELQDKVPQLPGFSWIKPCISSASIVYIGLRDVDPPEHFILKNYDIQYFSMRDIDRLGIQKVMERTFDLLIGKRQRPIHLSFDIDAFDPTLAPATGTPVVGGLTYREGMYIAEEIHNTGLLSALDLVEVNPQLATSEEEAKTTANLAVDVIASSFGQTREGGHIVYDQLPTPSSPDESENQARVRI
The assay can be described thus: in vitro enzyme assay to detect the production of urea directly proportional to the activity of Arginase II. Note: in the data most compounds retested in dose-response had high values. In kind it is functional. The conditions noted are these: 33.3 µM.

For assay [6], the target named is T3, Proteasome subunit beta (Trypanosoma cruzi) (UniProt O96673).
T3 sequence (whole entry): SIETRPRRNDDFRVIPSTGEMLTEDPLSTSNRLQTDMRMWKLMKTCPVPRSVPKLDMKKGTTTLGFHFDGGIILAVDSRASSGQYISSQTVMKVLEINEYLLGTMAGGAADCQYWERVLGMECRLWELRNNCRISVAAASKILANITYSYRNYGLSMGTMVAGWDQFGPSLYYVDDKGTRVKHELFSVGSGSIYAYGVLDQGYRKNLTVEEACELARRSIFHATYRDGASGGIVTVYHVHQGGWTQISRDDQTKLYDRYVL
As to the kind of experiment: Trypanosoma cruzi proteasome chymotrypsin-like activity (TcProtChymo) assay. Note: in the data most compounds retested in dose-response had high values. In kind it is functional. The conditions noted are these: 9.37 µM.

For another assay, the species on record is Homo sapiens. As to the kind of experiment: To identify inhibition of the IFN signalling (Jak-Stat) pathway via expression of an eGFP reporter gene under the control of an IFN-stimulated response element (ISRE) containing MxA promoter. The conditions noted are these: 30 µM. The format is functional.
In assay [7] the target is T4, Tyrosyl-tRNA synthetase, putative (Trypanosoma cruzi (strain CL Brener)) (UniProt Q4DSP6).
T4 sequence (whole entry): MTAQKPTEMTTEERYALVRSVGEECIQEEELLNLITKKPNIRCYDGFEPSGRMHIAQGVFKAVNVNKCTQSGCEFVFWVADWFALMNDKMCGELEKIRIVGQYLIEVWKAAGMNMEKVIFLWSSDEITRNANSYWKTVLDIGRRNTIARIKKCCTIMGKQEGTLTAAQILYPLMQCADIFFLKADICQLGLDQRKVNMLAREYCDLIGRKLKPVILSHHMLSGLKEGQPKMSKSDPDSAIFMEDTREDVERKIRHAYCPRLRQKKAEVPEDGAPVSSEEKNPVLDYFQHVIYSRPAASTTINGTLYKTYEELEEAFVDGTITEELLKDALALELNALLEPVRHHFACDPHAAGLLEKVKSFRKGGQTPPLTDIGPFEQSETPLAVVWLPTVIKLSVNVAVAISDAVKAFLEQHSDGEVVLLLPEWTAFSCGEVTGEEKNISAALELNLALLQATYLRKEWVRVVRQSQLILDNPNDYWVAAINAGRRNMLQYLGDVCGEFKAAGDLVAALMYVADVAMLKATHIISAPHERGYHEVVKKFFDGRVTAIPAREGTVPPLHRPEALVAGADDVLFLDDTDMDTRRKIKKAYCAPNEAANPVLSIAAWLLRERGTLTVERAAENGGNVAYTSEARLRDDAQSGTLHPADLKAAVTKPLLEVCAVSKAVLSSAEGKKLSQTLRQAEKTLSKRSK
As to the kind of experiment: Trypanosoma cruzi tyrosyl tRNA synthetase (TcYRS) _High Tyrosine SOP. Note: in the data most compounds retested in dose-response had high values. In kind it is functional. The note with it: 30 µM.

Assay [8] concerns the target T4, Tyrosyl-tRNA synthetase, putative (Trypanosoma cruzi (strain CL Brener)). The assay can be described thus: Trypanosoma cruzi tyrosyl tRNA synthetase (TcYRS) SOP. The note with it: 30 µM. The format is functional.
The target in assay [9] is Chromo domain-containing protein 1 (Saccharomyces cerevisiae (strain ATCC 204508 / S288c) (Baker's yeast)) (UniProt P32657). The assay can be described thus: ScCHD-1 Enzyme Inhibition Assay. Note: in the data most compounds retested in dose-response had high values. The conditions noted are these: 30 µM. The format is functional.
Chain of Chromo domain-containing protein 1 (Saccharomyces cerevisiae (strain ATCC 204508 / S288c) (Baker's yeast)) (P32657 whole entry, the tested form may be a part): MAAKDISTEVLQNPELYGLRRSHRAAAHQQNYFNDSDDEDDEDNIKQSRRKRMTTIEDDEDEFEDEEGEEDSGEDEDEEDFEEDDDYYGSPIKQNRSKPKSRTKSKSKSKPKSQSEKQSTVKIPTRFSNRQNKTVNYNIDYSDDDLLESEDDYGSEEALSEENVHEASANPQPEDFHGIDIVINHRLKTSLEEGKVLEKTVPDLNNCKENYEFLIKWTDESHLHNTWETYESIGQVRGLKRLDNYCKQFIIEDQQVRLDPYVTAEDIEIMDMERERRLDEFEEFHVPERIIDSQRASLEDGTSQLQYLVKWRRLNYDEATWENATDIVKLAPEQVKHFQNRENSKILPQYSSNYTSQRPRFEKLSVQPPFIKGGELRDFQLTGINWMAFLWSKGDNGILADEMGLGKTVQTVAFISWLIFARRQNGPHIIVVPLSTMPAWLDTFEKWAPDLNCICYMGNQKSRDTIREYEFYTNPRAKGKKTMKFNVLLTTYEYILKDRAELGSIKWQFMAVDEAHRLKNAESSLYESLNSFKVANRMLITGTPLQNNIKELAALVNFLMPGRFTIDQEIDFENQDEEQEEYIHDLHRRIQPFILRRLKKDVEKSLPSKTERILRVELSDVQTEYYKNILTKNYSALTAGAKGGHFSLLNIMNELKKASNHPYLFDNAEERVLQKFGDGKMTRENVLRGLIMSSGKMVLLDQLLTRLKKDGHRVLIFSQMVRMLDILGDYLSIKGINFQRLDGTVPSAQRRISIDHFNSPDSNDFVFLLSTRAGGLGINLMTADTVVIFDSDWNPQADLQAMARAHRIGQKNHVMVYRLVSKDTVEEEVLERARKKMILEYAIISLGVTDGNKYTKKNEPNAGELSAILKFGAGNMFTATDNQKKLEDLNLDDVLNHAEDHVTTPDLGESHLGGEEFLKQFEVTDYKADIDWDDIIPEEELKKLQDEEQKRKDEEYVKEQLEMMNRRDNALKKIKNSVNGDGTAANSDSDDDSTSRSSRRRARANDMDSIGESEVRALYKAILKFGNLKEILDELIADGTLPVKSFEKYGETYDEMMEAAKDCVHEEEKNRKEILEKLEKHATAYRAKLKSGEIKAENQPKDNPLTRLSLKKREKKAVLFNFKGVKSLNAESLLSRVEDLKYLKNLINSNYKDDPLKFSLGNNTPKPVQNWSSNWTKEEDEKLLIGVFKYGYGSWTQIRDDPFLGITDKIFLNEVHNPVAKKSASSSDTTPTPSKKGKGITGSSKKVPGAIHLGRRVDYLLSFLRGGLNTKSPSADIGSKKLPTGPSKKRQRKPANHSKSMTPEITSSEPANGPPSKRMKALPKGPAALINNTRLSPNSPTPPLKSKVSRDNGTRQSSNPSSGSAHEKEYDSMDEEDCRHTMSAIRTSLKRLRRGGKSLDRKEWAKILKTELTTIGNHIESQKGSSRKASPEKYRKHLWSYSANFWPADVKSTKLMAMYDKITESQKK

Chain of Sialic acid-binding Ig-like lectin 9 (Homo sapiens) (Q9Y336 whole entry): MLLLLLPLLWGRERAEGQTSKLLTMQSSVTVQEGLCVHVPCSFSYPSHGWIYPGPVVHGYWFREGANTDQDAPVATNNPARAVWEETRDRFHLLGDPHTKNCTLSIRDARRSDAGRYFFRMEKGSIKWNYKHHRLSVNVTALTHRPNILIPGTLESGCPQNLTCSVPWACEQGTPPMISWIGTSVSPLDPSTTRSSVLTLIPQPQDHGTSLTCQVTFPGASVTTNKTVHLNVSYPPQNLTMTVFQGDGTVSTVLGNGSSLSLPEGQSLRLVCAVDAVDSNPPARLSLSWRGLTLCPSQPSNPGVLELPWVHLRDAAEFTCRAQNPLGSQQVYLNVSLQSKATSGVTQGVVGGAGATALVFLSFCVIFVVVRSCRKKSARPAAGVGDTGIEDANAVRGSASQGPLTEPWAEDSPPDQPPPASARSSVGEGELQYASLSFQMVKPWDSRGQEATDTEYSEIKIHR
Chain of Protein translocase subunit SecA (Escherichia coli (strain K12)) (P10408 whole entry): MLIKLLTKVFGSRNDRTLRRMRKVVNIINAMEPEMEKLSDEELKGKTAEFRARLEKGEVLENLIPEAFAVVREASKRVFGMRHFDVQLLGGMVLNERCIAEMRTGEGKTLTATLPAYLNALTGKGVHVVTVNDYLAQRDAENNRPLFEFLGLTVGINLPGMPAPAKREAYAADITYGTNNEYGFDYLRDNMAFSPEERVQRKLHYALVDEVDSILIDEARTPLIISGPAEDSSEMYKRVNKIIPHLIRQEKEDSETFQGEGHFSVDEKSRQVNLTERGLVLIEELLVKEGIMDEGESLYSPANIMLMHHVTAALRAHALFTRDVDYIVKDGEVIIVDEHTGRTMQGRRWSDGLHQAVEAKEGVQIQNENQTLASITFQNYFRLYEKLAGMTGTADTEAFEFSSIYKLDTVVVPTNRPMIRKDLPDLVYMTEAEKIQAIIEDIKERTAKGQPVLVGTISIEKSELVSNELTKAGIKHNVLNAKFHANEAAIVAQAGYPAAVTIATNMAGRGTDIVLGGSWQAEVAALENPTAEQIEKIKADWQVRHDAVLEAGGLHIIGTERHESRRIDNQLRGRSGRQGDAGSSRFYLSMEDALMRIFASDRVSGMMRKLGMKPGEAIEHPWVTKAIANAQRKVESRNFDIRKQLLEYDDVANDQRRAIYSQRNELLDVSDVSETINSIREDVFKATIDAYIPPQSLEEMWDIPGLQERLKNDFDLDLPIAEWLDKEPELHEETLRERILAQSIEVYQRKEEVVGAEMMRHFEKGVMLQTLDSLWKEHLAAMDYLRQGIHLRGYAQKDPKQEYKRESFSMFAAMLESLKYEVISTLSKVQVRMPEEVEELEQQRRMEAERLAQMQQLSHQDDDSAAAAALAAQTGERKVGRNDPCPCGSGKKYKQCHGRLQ

`Cn1ccc(CN2CCC(Oc3ccccc3)CC2)cc1=O`: the Percent Effect in assay [1] is -4.18%; in assay [2] it was 18.2%; in assay [3], -0.911%; in assay [4], 1.02%; in the assay with Trypanosoma cruzi, -1.69%; in assay [5], -0.356%. Further, the Percent Effect in assay [6] is 4.05%; in the assay listed under Homo sapiens it was -2.92%; in assay [7] it was 11.7%; in assay [8], 24.4%; in assay [9], -10.1%.

On to `COc1cc(N2CC[C@H](O)[C@@H]2Cc2cnn(C)c2)ncn1`, for which the Percent Effect in assay [1] was -0.518%; in assay [2], 10.8%; in assay [3], 1.19%; in assay [4], -5.15%; in the assay with Trypanosoma cruzi, -3.62%; in [5] it was 8.6%. Moreover, the Percent Effect in [6] is 19.2%; in the assay listed under Homo sapiens, -8.64%; in [7], 3.24%; in [8] it was 10.3%; in assay [9], -2.09%.

In the case of `Cc1noc(C)c1C(=O)NCC(c1ccc(F)cc1)N(C)C` (stereo not given), the Percent Effect is -3.62% in assay [1]; 8.11% in assay [2]; 1.69% in assay [3]; -12.4% in assay [4]; -3.25% with Trypanosoma cruzi; 0.924% in assay [5]. Moreover, the Percent Effect stood at 0.898% in assay [6]; 16.5% in the assay listed under Homo sapiens; 5.94% in [7]; 13.4% in assay [8]; 0.216% in [9].

For `Cc1cnn(CCC(=O)N2CCCN(c3ncccc3C#N)CC2)c1`, the Percent Effect in assay [1] is -7.15%; in assay [2] it was 19%; in assay [3], -1.68%; in [4], 6.67%; in the assay on Trypanosoma cruzi it was -1.74%; in assay [5], -0.215%. The Percent Effect in [6] was 9.61%; in the assay filed under Homo sapiens, -1.81%; in [7], 4.17%; in assay [8] it was 20.2%; in [9], -30.4%.

In the case of `Cc1nnc(N2CC[C@H]3C[C@@H](C(=O)NC4CCCC4)O[C@H]3C2)s1`, the Percent Effect in assay [1] was -5.67%; in assay [2], 0%; in [3], 11.8%; in assay [4] it was -3.34%; with Trypanosoma cruzi, -1.66%; in assay [5], 1.59%. The Percent Effect in assay [6] was 0.738%; in the assay filed under Homo sapiens, 10.7%; in assay [7], -1.08%; in assay [8] it was 7.69%; in assay [9], 8.63%.

In the case of `Fc1cnc(N2CCn3cc(CNc4ccccn4)nc3C2)nc1`, the Percent Effect in [1] is 0.222%; in [2], -2.67%; in assay [3], 7.82%; in assay [4] it was 16.2%; in the assay on Trypanosoma cruzi, -0.193%; in assay [5] it was -56.1%. Moreover, the Percent Effect was 3.76% in assay [6]; 7.84% in the assay listed under Homo sapiens; -1.04% in assay [7]; -5% in assay [8]; -2.56% in assay [9].

Regarding `CCC1CCCCN1C(=O)c1ccc2[nH]nnc2c1` (stereo not given), the Percent Effect in [1] was 0.483%; in assay [2], 0%; in assay [3] it was -3.81%; in assay [4], -0.908%; in the assay on Trypanosoma cruzi, -1.17%; in [5], 3.33%. For the same compound, the Percent Effect in assay [6] was 19.5%; in the assay filed under Homo sapiens it was 1.34%; in assay [7] it was 3.96%; in assay [8], -11%; in assay [9] it was -1.41%.

On to `CCOc1ccc(C#N)cc1NCC(=O)Nc1cc(C)no1`, for which the Percent Effect is -6.06% in assay [1]; 17.7% in [2]; -5.05% in assay [3]; -0.0832% in assay [4]; 3.68% in the assay on Trypanosoma cruzi; -7.99% in [5]. Besides, the Percent Effect in assay [6] is 4.34%; in the assay filed under Homo sapiens, -2.7%; in assay [7], 3.45%; in [8], -130%; in assay [9], -5.12%.

`CC(CN1CCN(C)CC1)NC(=O)c1cc(Cl)c2c(c1)OCO2` (stereo not given): the Percent Effect in assay [1] was -11.8%; in assay [2] it was 1.39%; in assay [3] it was 140%; in [4] it was -0.639%; with Trypanosoma cruzi it was 0.68%; in [5] it was 1.77%. In addition, the Percent Effect is 8.42% in [6]; -2.86% in the assay filed under Homo sapiens; 6.32% in assay [7]; 10.3% in assay [8]; -2.31% in assay [9].

On to `CO[C@H]1CN(C(=O)c2ccc3oc(C)cc3c2)CC[C@@]12CCCO2`, for which the Percent Effect is -0.467% in assay [1]; 1.35% in assay [2]; 11.4% in assay [3]; 2.79% in [4]; 0.593% with Trypanosoma cruzi; -0.696% in assay [5]. For the same compound, the Percent Effect in [6] is 5.77%; in the assay listed under Homo sapiens, -10.3%; in assay [7], 0%; in [8], -1.3%; in assay [9], -11.8%.
